# Experimental data: PubChem BioAssay (NCI)
# Compounds without any hit were thinned out: in the full panel of roughly 83,000, 20% have a hit.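 Method: cells in 96-well plates; compound added at one concentration; 48 h incubation; percent growth measured; values under 10 scored active.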 Active and inactive are the calls of the source.
# Test system: HCC-2998 colon
# Test: NCI-60 one-dose screen, 48 h (100 = growth as untreated, 0 = no growth, -100 = all killed)
# Conditions: 10 µM unless noted
row,Structure (SMILES),growth
1,CC(=O)Nc1ccc(O)c(C)c1,106% (inactive)
2,O=C(c1cccc(C(=O)c2ccc3c4c(cccc24)C(=O)N(c2ccccc2)C3=O)c1)c1ccc2c3c(cccc13)C(=O)N(c1ccccc1)C2=O,114% (inactive)
3,Cc1ccc(S(=O)(=O)Oc2ccc3sc4c(CO)ccc(NCCN(C)C)c4c(=O)c3c2)cc1,-88.2% [100 µM] (active)
4,O=C1NC(=O)/C(=C\c2ccncc2)N1,133% (inactive)
5,O=C(c1ccccc1O)N1CCCC1,101% (inactive)
6,C1Cc2onc(-c3noc4c3CCC4)c2C1,115% (inactive)
7,O=S(=O)(O)c1ccc(O)c(C2CCCCC2)c1,113% (inactive)
8,CNc1ccccc1C(=O)N/N=C/C=C/c1ccccc1,42.2% (inactive)
9,O=C(O)CC1=CCCCC1,94.3% (inactive)
10,CC(C)c1ccc(C(=O)OCCCl)cc1,98.9% (inactive)
11,CCCCCCCCNC(=O)C(C)C,115% (inactive)
12,Cc1ccc(C)c2c1CCC2=O,96.7% (inactive)
13,CC1(C)CCC(C)(C)NC(=S)N1,109% (inactive)
14,COc1ccc(/C=N/NC(=O)COCC(=O)N/N=C/c2ccc(OC)cc2)cc1,111% (inactive)
15,Cc1ccccc1NC(=O)Oc1ccc(Cl)cc1C(=O)c1ccccc1,107% (inactive)
16,CC(=O)c1cccs1,98.4% (inactive)
17,CSc1cnc2ccccc2n1,98.5% (inactive)
18,CCCC(OC(C)=O)c1ccc2c(c1)OCO2 (configuration not stated),98% (inactive)
19,CC(C)N(C(=O)c1ccccc1)C(C)C,98.3% (inactive)

row,Structure (SMILES),growth
1,O=C(O)c1ccc(OCc2ccccc2)cc1,101% (inactive)
2,COc1cc(C(=O)O)c(O)c(C(C)(C)C)c1,96.7% (inactive)
3,CC1(C)OC2C(CO)OC(n3ccc(=O)[nH]c3=O)C2O1 (configuration not stated),102% (inactive)
4,Cc1cccnc1NC1OC(=O)c2ccccc21 (configuration not stated),106% (inactive)
5,NS(=O)(=O)c1cc(=O)[nH]c(=O)[nH]1,121% (inactive)
6,CCC1CCC(C)NC1 (configuration not stated),106% (inactive)
7,Cc1ccc2[nH]c3ccccc3c2c1,100% (inactive)
8,C=C1C(=O)C2CCN1CC2,106% (inactive)
9,C=CCNC(=S)N/C=C(/C(=O)c1ccccc1)c1ccccc1,105% (inactive)
10,CCc1ccccc1C(=O)N(CC)CC,104% (inactive)
11,CN(C)CCOC(=O)Nc1ccc(Cc2ccc(NC(=O)OCCN(C)C)cc2)cc1,46.2% [100 µM] (inactive)
12,CC(C)NC(=O)OCc1c(COC(=O)NC(C)C)c(-c2ccc(Cl)cc2)n2c1CCC2,87% (inactive)
13,Nc1ccc2c(c1)Cc1cc(N)c(N)cc1-2,110% (inactive)
14,CCOC(=O)C(=O)CC(=O)c1ccccc1,101% (inactive)
15,CCNc1ncnc2[nH]ncc12,106% (inactive)
16,COc1nc(Nc2cccc(C(F)(F)F)c2)nc(OC)n1,108% (inactive)
17,CC(=O)c1cccc(O)c1,110% (inactive)
18,CC(C)c1ccccc1NC(=O)N1CCC(C(C)C)CC1,109% (inactive)
